Pol kappa inh-1 – DNA polymerase kappa (human) inhibition; purified Pol kappa, fluorescent DNA synthesis assay, 10 min; Potency, µM (doses to about 107 µM), actives largely listed as inhibitors; actives 0.53% (n = 400,000)
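10 nM Pol kappa preincubated 15 min at room temperature with compounds, then reaction started with substrate at 50 nM final. Fluorescence read kinetically at 0 and 10 min; buffer-only wells served as negative control.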
TDP1 block – inhibitors of human tyrosyl-DNA phosphodiesterase TDP1; Q9NUW8; recombinant TDP1, AlphaScreen DNA substrate cleavage; Potency, µM (top dose mostly 130 µM), actives largely listed as inhibitors; actives 0.28% (n = 350,000); AID 485290; note: nearly all actives have a fitted effect of over 40% in size
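Compounds were preincubated with Tdp1 (1 nM final) for 15 min at room temperature before substrate (15 nM final) started a 5 min reaction; beads (10 ug/ml final) were then added for 10 min before AlphaScreen detection.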
Pol eta inh-1 – DNA polymerase eta (human) inhibition. Potency, µM (top dose mostly 114 µM), actives largely listed as inhibitors. AID 588591. recombinant Pol eta, fluorescent DNA replication assay. actives 1.2% (n = 390,000)
Target sequence (Q9Y253 whole entry, looked up): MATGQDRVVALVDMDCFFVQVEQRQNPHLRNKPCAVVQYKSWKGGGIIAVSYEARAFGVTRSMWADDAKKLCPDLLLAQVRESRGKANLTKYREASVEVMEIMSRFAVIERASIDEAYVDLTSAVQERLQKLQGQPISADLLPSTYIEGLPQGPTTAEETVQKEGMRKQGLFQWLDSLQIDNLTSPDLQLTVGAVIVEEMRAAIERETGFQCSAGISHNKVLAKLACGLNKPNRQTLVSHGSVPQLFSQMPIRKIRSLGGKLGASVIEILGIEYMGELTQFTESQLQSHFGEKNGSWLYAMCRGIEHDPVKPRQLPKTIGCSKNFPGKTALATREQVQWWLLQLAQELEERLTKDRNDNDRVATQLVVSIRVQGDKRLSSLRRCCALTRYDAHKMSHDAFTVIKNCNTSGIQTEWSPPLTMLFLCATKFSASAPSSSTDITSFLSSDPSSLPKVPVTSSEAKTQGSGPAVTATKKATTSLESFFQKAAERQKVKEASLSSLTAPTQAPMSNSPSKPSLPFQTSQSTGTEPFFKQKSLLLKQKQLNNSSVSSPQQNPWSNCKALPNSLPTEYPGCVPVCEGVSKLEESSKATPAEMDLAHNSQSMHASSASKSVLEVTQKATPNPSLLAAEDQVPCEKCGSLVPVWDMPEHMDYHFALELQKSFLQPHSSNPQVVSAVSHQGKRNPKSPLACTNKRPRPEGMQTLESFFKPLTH
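Pol eta (10 nM) was preincubated with compounds for 15 min at room temperature, after which fluorescent replication substrate (50 nM final) was added to start the reaction. Fluorescence was read kinetically at 0 and 10 min.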
FEN1 inh-1 – blocks human flap endonuclease 1; Potency, µM (series often up to 114 µM), usual class: inhibitors; actives 0.35% (n = 390,000); Recombinant FEN1 flap cleavage, fluorescence, 15 min; note: nearly all actives have a fitted effect of over 65% in size
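Recombinant FEN1 (10 nM) was preincubated with pin-transferred compounds for 15 min at room temperature, then flap DNA substrate (50 nM final) was added. Plates were read at 0 and 15 min, and normalized concentration–response data were fitted to a four-parameter Hill equation.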
Pol iota inh – DNA polymerase iota (human) inhibition; Potency, µM (doses to about 115 µM), usual class: inhibitors; Pol iota fluorescent replication assay, 10 min; Q9UNA4; AID 588590; actives 1% (n = 390,000)
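Fluorescent replication assay read twice, at 0 min and 10 min after adding 50 nM (final) substrate. Enzyme (10 nM) and compounds were first incubated 15 min at room temperature; enzyme-free buffer wells were negative controls.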
POLB inh – blocks human DNA polymerase beta activity. AID 485314. Potency, µM (highest dose often 114 µM), actives largely listed as inhibitors. Pol beta primer extension/strand displacement, fluorescence kinetic. P06746. actives 1.3% (n = 340,000)
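Homogeneous kinetic assay of primer extension and strand displacement by 10 nM Pol beta, preincubated 15 min at room temperature with compound before 50 nM substrate (final) was added. Read at 0 and 10 min; four-parameter Hill fit.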
TbPGK inh – TbPGK inhibition, hit validation | shares compounds with Pol kappa inh-1 | TbPGK coupled GAPDH assay, Kinase-Glo luminescence | Potency, µM (series often up to 57.5 µM), most hits filed as inhibitors | actives 79% (n = 500) | AID 686980; note: nearly all actives have a fitted effect of over 65% in size
Pol iota confirm – Inhibitors of human DNA polymerase iota, confirmation. Pol iota primer extension, TAMRA/BHQ fluorescence. AID 720496. actives 77% (n = 1,500). Potency, µM, actives largely listed as inhibitors. shares compounds with Pol kappa inh-1
Pol kappa inh-2 – Pol kappa (human) inhibition, cherry-pick confirmation; shares compounds with Pol eta inh-1; purified Pol-kappa, fluorescent strand-displacement substrate; Potency, µM, hits mostly inhibitors; actives 76% (n = 920); AID 720501
Pol eta inh-2 – Pol eta (human) inhibition, cherry-pick confirmation | shares compounds with Pol eta inh-1 | Pol eta primer extension, TAMRA/BHQ fluorescence, 10 min | actives 64% (n = 2,600) | Potency, µM, usual class: inhibitors
FEN1 inh-2 – confirmation of human FEN1 inhibitors; shares compounds with FEN1 inh-1; FEN1 flap cleavage, TAMRA/BHQ2 fluorogenic DNA substrate; Potency, µM, usual class: inhibitors; actives 79% (n = 880); note: nearly all actives have a fitted effect of over 60% in size
Hits are given with their value; - = inactive; ? = inconclusive; . = no result shown; [ ] = remark or other dose. Shown are actives, neighbours in structure and some others; about 2.4% of the full set was active somewhere. Calls come from the whole dose curve; as a rule, active = well fitted curve in the direction sought with a large enough effect; inconclusive = small, poorly fitted or top-dose-only effect, or another doubt; inactive = no such curve, though single readings can be large; an effect the other way counts as inactive or inconclusive.

SMILES | Pol kappa inh-1 | TDP1 block | Pol eta inh-1 | FEN1 inh-1 | Pol iota inh | POLB inh | Pol iota confirm | Pol eta inh-2 | FEN1 inh-2 | others
O=C(CN1CCN(S(=O)(=O)c2cc(Cl)ccc2Cl)CC1)Nc1cccc(F)c1 | - | - | - | - | - | - | . | . | .
O=C(O)c1ccc(N2C(=O)c3cccc4c(C(=O)O)ccc(c34)C2=O)cc1 | 20µM | 2.8µM | 3.5µM | 50µM | 8.9µM | 6.3µM | 15 | 3.4 | 21 | TbPGK inh=16µM
N#Cc1c(SCC(=O)Nc2nc3ccc(Br)cc3s2)sc2c(O)cc(=O)[nH]c12 | 31.6µM | . | 11.2µM | 28.2µM | 6.31µM | 35.5µM | 67 | 15.1 | ? | Pol kappa inh-2=8.44
Cc1ccc(CS(=O)(=O)c2ncc(Cl)c(C(=O)Nc3nc4ccc(C)cc4s3)n2)cc1 | - | - | - | - | ? | - | . | . | .
Cc1ccc2nc(SCC(=O)NCc3ccccc3Cl)nc(=O)n2c1 | - | . | - | - | - | . | . | . | .
N=C1/C(=C\c2ccc(-c3ccc(C(=O)O)cc3)o2)C(=O)N=C2SC=C(c3ccccc3)N12 | 50µM | . | 3.5µM | 50µM | ? | ? | 38 | 27 | ?
O=C(O)c1ccc(-n2cccc2/C=C2\SC(=O)N(Cc3ccc(Cl)cc3)C2=O)cc1 | . | . | . | . | . | . | 42.3 | 15.1 | 75.7
COc1ccc(/C=N/NC(=O)Cn2cnc3c2c(=O)n(C)c(=O)n3C)c(OC)c1OC | - | . | - | - | - | - | . | . | .
CSc1ccc(/C=N/Nc2cccc(C(=O)O)c2)cc1 | 7.9µM | 1.1µM | 1.1µM | 22µM | 2.2µM | 2µM | 2.7 | 2.1 | 43
O=C1NC(=Nc2ccccc2)S/C1=C\c1cccs1 | - | - | - | - | ? | ? | . | . | .
O=C(O)c1ccc2c(c1)C(=O)/C(=C\c1ccco1)C2=O | 8.9µM | 7.1µM | 3.5µM | ? | 6.3µM | 2.2µM | 30 | 8.5 | 27 | Pol kappa inh-2=2.7
Cc1c(C)c2ccc(OCC(=O)NC(Cc3c[nH]c4ccc(O)cc34)C(=O)O)c(C)c2oc1=O (stereo not given) | - | . | ? | - | - | - | . | . | .
Cc1c(P(=S)(c2ccccc2)c2ccccc2)c2ccccc2n1C(=O)Cc1ccccc1 | . | - | . | . | . | . | . | . | .
CCCCC#Cc1nc(NC)c2ncn([C@@H]3O[C@@H](CO)[C@H](O)[C@H]3O)c2n1 | -[19.4 µM] | - | . | . | . | . | . | . | .
O=C(CCc1nc2ccccc2c(=O)[nH]1)NCC(=O)Nc1ccc(F)c(F)c1 | - | . | - | - | - | . | . | . | .
O=C1Nc2ccc(C(=O)O)c(O)c2C1=O | - | . | ? | - | ? | . | . | . | .
Cc1nc2ccccc2c(=O)n1/N=C/c1ccc(O)c(O)c1O | ? | . | 2.82µM | ? | ? | 1.58µM | 1.68 | 2.69 | 10.7
CCCCN(C)C1=CC2=CC(=C(C#N)C#N)CCC2CC1 (stereo not given) | - | - | ? | 22µM | ? | - | 75 | 76 | 76 | Pol kappa inh-2=?
CC(C)[C@H](NC(=O)c1ccc(Cl)cc1)C(=O)Nc1cccc(S(=O)(=O)N2CCOCC2)c1 | . | . | - | . | . | . | . | . | .
COc1ccc(/C=N/Nc2cc(C)nc3ccc(OC)cc23)c(OC)c1 | ? | - | ? | 22µM | ? | 32µM | 38 | 48 | 19
COc1ccc(S(=O)(=O)Nc2cc(Sc3ncn[nH]3)c(O)c3ccccc23)cc1 | ? | - | . | 6.3µM | 5µM | 22µM | 42 | ? | ?
CC(C)CC(=O)Nc1nnc(S(=O)(=O)N(C)Cc2ccc(Cl)cc2)s1 | - | - | - | - | - | - | . | . | .
O=C(Nc1cccc(-c2cn3cccnc3n2)c1)c1ccco1 | - | - | - | - | - | - | . | . | .
CC(C)C(=O)N/N=C/c1ccc(OCc2ccccc2)cc1 | - | - | - | - | - | - | . | . | .
O=C(O)c1cccc2cccc(-c3c4ccc(=O)c(O)c-4oc4c(O)c(O)ccc34)c12 | 1.1µM | . | - | 3.2µM | 0.71µM | . | 0.67 | 0.95 | 3.4 | TbPGK inh=0.33µM
SMILES | Pol kappa inh-1 | TDP1 block | Pol eta inh-1 | FEN1 inh-1 | Pol iota inh | POLB inh | Pol iota confirm | Pol eta inh-2 | FEN1 inh-2 | others
O=C1CC(c2ccc(O)c(O)c2)Oc2c1ccc(O)c2O (stereo not given) | 1.78µM | . | 0.794µM | 3.55µM | 1.58µM | 0.398µM | 3.36 | 3.38 | 33.8 | TbPGK inh=0.919µM
O=C(NCc1ccccc1C(F)(F)F)c1cccc2c1C(=O)c1ccc(N3CCC(N4CCCCC4)CC3)cc1S2(=O)=O | . | . | ? | . | . | . | ? | 60.1 | 75.7
Cc1ccc2nc3[nH]c(=O)[nH]c(=O)c3c(N)c2c1 | - | . | - | ? | - | . | ? | . | 60
Nc1ccc2c(c1Cl)C(=O)c1ccc(N)c(Cl)c1C2=O | ? | 3.55µM | 8.91µM | ? | ? | 2µM | 16.8 | 42.6 | ?
Cc1ccc2c(=O)n3c(nc2c1)C(Cc1ccccc1)NC(=O)c1cc2ccccc2cc1-3 (stereo not given) | . | . | - | . | . | . | . | . | .
COc1ccc(O)c(C(=O)c2cc(SCC(=O)O)c3nc4sc5c(c4c(=O)n3c2)CCCC5)c1 | ? | . | 22µM | ? | ? | ? | 21 | 48 | 38
CNc1cc(C)c(C#N)c2nc3ccccc3n12 | - | - | - | ? | - | - | . | . | .
O=C1c2ccccc2C(=O)c2c1ccc(O)c2O | ? | - | ? | 7.9µM | - | . | ? | 76 | 7.6 | TbPGK inh=?
CS(=O)(=O)c1cccc(-c2nnc(NC(=O)c3ccc4c(c3)OCCO4)o2)c1 | - | - | - | - | - | - | . | . | .
CSC1SCC2C(=O)N(C)C(C(C)C)C(=O)OCC(NC(=O)c3cnc4ccccc4n3)C(=O)NC(C)C(=O)N(C)C1C(=O)N(C)C(C(C)C)C(=O)OCC(NC(=O)c1cnc3ccccc3n1)C(=O)NC(C)C(=O)N2C (stereo not given) | - | . | - | 0.562µM | 0.316µM | . | 1.5 | 1.51 | 0.601 | Pol kappa inh-2=0.752
COc1ccc(S(=O)(=O)Nc2cc(SCC(=O)O)c(O)c3ccccc23)cc1 | - | . | 7.9µM | ? | 4µM | ? | ? | ? | 67
CS(=O)(=O)Nc1cccc(-c2cncnc2-n2ccnc2)c1 | - | . | . | . | . | . | . | . | .
O=C(/C=C/c1ccco1)NC(=S)Nc1ccc(C(=O)O)cc1 | 25.1µM | . | 7.08µM | 39.8µM | ? | 11.2µM | 9.47 | 5.36 | 30.1
CCN(CC)CCC(=O)Nc1cccc2c1C(=O)c1ccccc1C2=O | - | - | - | 15.8µM | 15.8µM | 20µM | ? | . | 6.01
